Compound activity as filed in PubChem.
SARS PLP yeast: blocks SARS-CoV papain-like protease in a yeast assay | S. cerevisiae expressing SARS-CoV PLpro, growth rescue | Potency, µM (series often up to 32.9 µM), for inactives: at the highest dose activity, positive = growth rescue, hits mostly activators | 330,000 tested, 0.19% active; calls by dose curve; also: 0% is about no effect; nearly all actives have a fitted effect of over 55% in size
AMA1 RON2 block: AMA1-RON2 (P. falciparum) interaction inhibition; AlphaScreen AMA1-biotinylated RON2 peptide binding; Potency, µM (titrated, usually from 58.2 µM), without a hit: at the top dose activity change, negative = inhibition, usual class: inhibitors; 360,000 tested, 0.2% active;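 also: 0% = vehicle wells and -100% = peptide control; nearly all actives have a fitted effect of over 45% in size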
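AMA1 (3D7) with his tag at 25 nM final met compounds first, then biotinylated RON2 peptide at 25 nM; detection used donor plus acceptor beads, 10 µg/mL apiece, read by AlphaScreen after 30 min at room temperature.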
Pf growth 96h: P. falciparum growth inhibition at 96 hours | P. falciparum luciferase reporter growth, 96 h | Potency, µM (titrated, usually from 28.7 µM), for the others: at the highest dose activity change, negative = inhibition, hits mostly inhibitors | 320,000 tested, 6.9% active; also: % is scaled to controls: 0 for no effect and ±100 for the full control effect
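Two parasite generations (96 h, 37 C, 5% CO2) of compound exposure in infected erythrocytes (0.05% parasitemia, 2% hematocrit). Luciferase-reporter P. falciparum; decreased luminescence indicates inhibited growth, aimed at apicoplast-acting delayed death.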
Pf growth 48h: inhibits P. falciparum growth in the first generation, 48 h; P. falciparum luciferase growth in erythrocytes, 48 h; Potency, µM (highest dose often 28.7 µM), for inactives: at the top dose activity change, negative = inhibition, hits mostly inhibitors; 310,000 tested, 5.9% active; also: % is scaled to controls: 0 for no effect and ±100 for the full control effect
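Erythrocytes infected with P. falciparum carrying an integrated firefly luciferase reporter (2% hematocrit, 0.1% parasitemia final) were exposed to compounds in RPMI 1640 with 0.5% Albumax at 37 C, 5% CO2. Growth inhibition was scored as reduced luminescence.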
The depositor's hits bear a star; [ ] = another dose, or the depositor's remark. Sampled rows, rich in hits. Any-hit rate of the full collection: about 9.4%. Unless noted, calls follow the shape of the dose curve; as a rule, active = well fitted curve in the direction sought with a large enough effect; inconclusive = small, poorly fitted or top-dose-only effect, or another doubt; inactive = no such curve, though single readings can be large; an effect the other way counts as inactive or inconclusive. Potency is read from the fitted curve at half-maximal effect.

`COc1ccc(N(C(=O)c2snc(C(N)=O)c2N)C(C(=O)NC2CCCC2)c2ccc(OC)c(OC)c2)cc1` (stereo not drawn) gave SARS PLP yeast -3%, AMA1 RON2 block -10%, Pf growth 96h 7% and Pf growth 48h inconclusive.
`Cc1cc2c(s1)c1cnn(-c3ccccc3)c(=O)c1n2C` gave SARS PLP yeast -1%, Pf growth 96h inconclusive and Pf growth 48h inconclusive.
`O=C(Nc1nc2ccccc2s1)c1ccc([N+](=O)[O-])o1` gave SARS PLP yeast -1%, AMA1 RON2 block -4%, Pf growth 96h inconclusive and Pf growth 48h -11%.
For CC(=O)Nc1ccc(NC(=O)CCCN2C(=O)C(c3ccccc3)Oc3cccnc32)cc1 (stereo not drawn) the results were AMA1 RON2 block 12%.
Screening O=C(C1CC1)N(Cc1nc2ccccc2c(=O)[nH]1)Cc1cccs1 returned SARS PLP yeast -2%, AMA1 RON2 block 12%, Pf growth 96h -5% and Pf growth 48h 1.9µM*.
`O=S(=O)(NCCc1ccccn1)c1ccc(F)c(F)c1` gave SARS PLP yeast 1%, AMA1 RON2 block 14%, Pf growth 96h 5.2µM* and Pf growth 48h 13%.
Screening CCCOC(C(=O)OC1CCN(C)CC1)(c1ccccc1)c1ccccc1 returned Pf growth 96h 12µM* and Pf growth 48h 12µM*.
`COc1ccc(C(=O)Nc2ccc(SC(F)F)cc2)cc1` gave SARS PLP yeast -2%, AMA1 RON2 block -5%, Pf growth 96h 193% and Pf growth 48h 313%.
`CCOc1ccccc1NC(=O)c1ccccc1-c1nc(-c2ccccc2)no1` gave SARS PLP yeast 5%, AMA1 RON2 block 6%, Pf growth 96h 8.3µM* and Pf growth 48h inconclusive.
`O=C(O)c1ccc(S(=O)(=O)N2CCN(c3ccccn3)CC2)cc1` gave SARS PLP yeast inconclusive, AMA1 RON2 block 0%, Pf growth 96h inconclusive and Pf growth 48h 3%.
Cc1ccccc1OCc1nnc(SCC(=O)Nc2ccc3nc(SCC(=O)NC(C)(C)C)sc3c2)n1C was read as SARS PLP yeast 2%, AMA1 RON2 block 12%, Pf growth 96h -8%[5.75 µM] and Pf growth 48h inconclusive.
Cc1sc(NC(=O)c2ccco2)c(CN2CCN(Cc3ccccc3)CC2)c1C was read as SARS PLP yeast -2%, AMA1 RON2 block -11%, Pf growth 96h inconclusive and Pf growth 48h 9.3µM*.
`COc1ccc(-c2nc3ccc(C4=C(C)CC(=O)NN4)cc3[nH]2)cc1` gave Pf growth 96h 7.6µM* and Pf growth 48h inconclusive.
Screening CN(C)c1ccc(NC(=O)c2cccc(C(=O)Nc3ccc(N(C)C)cc3)n2)cc1 returned SARS PLP yeast 0%, AMA1 RON2 block 10µM*, Pf growth 96h 8.3µM* and Pf growth 48h inconclusive.
`O=c1c2ccccc2nc(/C=C/c2ccc(Cl)cc2)n1CCO` gave SARS PLP yeast -3%, AMA1 RON2 block -8%, Pf growth 96h inconclusive and Pf growth 48h -2%.
For CC1CC(NC(=O)Cc2ccc(Br)cc2)CC(C)(C)C1 (stereo not drawn) the results were SARS PLP yeast -3%, AMA1 RON2 block 11%, Pf growth 96h inconclusive and Pf growth 48h 12µM*.
C#CCOCCOCCOCCNc1nc(N2CCN(C(=O)Cn3cc(CC(C)O)nn3)CC2)nc(N2CCN(C(=O)Cn3cc(CC(C)O)nn3)CC2)n1 (stereo not drawn) was read as SARS PLP yeast 4%, AMA1 RON2 block 1%, Pf growth 96h -1% and Pf growth 48h 23%.
C[C@@]12C(=O)Nc3ccc(Br)cc3C(=O)N1[C@H]1c3cc(Br)ccc3OC[C@@H]1[C@@H]2c1ccccc1 was read as SARS PLP yeast 6%, AMA1 RON2 block 0%, Pf growth 96h 3.3µM* and Pf growth 48h 3.3µM*.
`Cn1c(=O)c2c(nc(CN3CCN(C(=O)c4ccco4)CC3)n2Cc2ccccc2)n(C)c1=O` gave SARS PLP yeast inconclusive, AMA1 RON2 block -8%, Pf growth 96h inconclusive and Pf growth 48h 10µM*.
For COc1cc(/C=C2\SC(=S)N(NS(=O)(=O)c3ccccc3)C2=O)cc(OC)c1OC the results were SARS PLP yeast 1%, AMA1 RON2 block -8%, Pf growth 96h 4% and Pf growth 48h 9.3µM*.
CC(=O)NCc1ccc(C(=O)CCl)cc1 was read as SARS PLP yeast 4%, AMA1 RON2 block -9%, Pf growth 96h -20% and Pf growth 48h -5%.
COc1ccccc1C(=O)NCC1CCN(c2ccc(S(=O)(=O)N3CCOCC3)cc2)CC1 was read as SARS PLP yeast 1%, AMA1 RON2 block -4% and Pf growth 96h 3.3µM*.
For O=C(/C=C/c1ccccc1)N/C(=C/c1ccccc1)C(=O)NCCO the results were SARS PLP yeast 2%, AMA1 RON2 block 7%, Pf growth 96h inconclusive and Pf growth 48h 3%.
CC[N+](C)(C)CCN(Cc1ccc(Cl)cc1)c1ccccn1 was read as SARS PLP yeast 10%, AMA1 RON2 block -2% and Pf growth 96h 2.6µM*.
`COc1ccccc1-n1cccc1C=O` gave SARS PLP yeast -1%, AMA1 RON2 block 0%, Pf growth 96h 7% and Pf growth 48h 17%.
`COc1ccc([C@H]2[C@H](C(=O)C(C)(C)C)N3N=Cc4ccccc4C3[C@]23N=C(c2ccccc2)OC3=O)cc1` (stereo partly drawn) gave SARS PLP yeast -2%, AMA1 RON2 block -5%, Pf growth 96h 9.3µM* and Pf growth 48h 13µM*.
Screening Cc1ccc(C(=O)CC(=O)c2cc(Cl)ccc2O)cc1 returned SARS PLP yeast -21%, AMA1 RON2 block 54% and Pf growth 48h inconclusive.
O=C(OCC(=O)N(C1CCCCC1)C1CCCCC1)c1ccncc1 was read as SARS PLP yeast 3%, AMA1 RON2 block -10% and Pf growth 48h -14%.
COc1cc(Cl)c(C)cc1NC(=O)CSc1nnc(-c2ccccn2)n1Cc1ccco1 was read as SARS PLP yeast 0%, AMA1 RON2 block -7%, Pf growth 96h inconclusive and Pf growth 48h inconclusive.
For CCOC(=O)C1CCCN(S(=O)(=O)c2cc(OCC(=O)NC3CCCCC3)c(C)cc2Cl)C1 (stereo not drawn) the results were SARS PLP yeast -3%, AMA1 RON2 block -3% and Pf growth 96h 0.47µM*.
For COc1cccc(NC(=O)CSC2=C(C#N)C(c3ccco3)C3=C(CCCC3=O)N2)c1 (stereo not drawn) the results were SARS PLP yeast -3%, AMA1 RON2 block -1%, Pf growth 96h 134% and Pf growth 48h -21%.
For N#CC1=C(N)NC(SCC(=O)Nc2ccccc2)=C(C#N)C12CCCCC2 the results were SARS PLP yeast -17%, AMA1 RON2 block 32%, Pf growth 96h 13µM* and Pf growth 48h inconclusive.
For Cc1ccc(Oc2ncccc2CO)cc1 the results were SARS PLP yeast 2%, AMA1 RON2 block 2%, Pf growth 96h 1% and Pf growth 48h 5%.
For COc1ccc(OC)c(/C=N\NC(=O)c2ccc(-c3ccccc3)cc2)c1 the results were SARS PLP yeast 1%, AMA1 RON2 block 3%, Pf growth 96h inconclusive and Pf growth 48h 3%.
